# Rango-impB inh – prevents formation of the Rango-importin beta complex | Q14974 | Rango CFP/YFP FRET sensor + importin beta, 45 min | Potency, µM (series often up to 92.2 µM), for the others: at the highest dose inhibition of complex formation | 0.031% of 340,000 active; calls by dose curve;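 also: 0% = DMSO wells and 100% = buffer wells lacking importin beta; nearly all actives have a fitted effect of over 15% in size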
# Target sequence (Q14974 whole entry, looked up): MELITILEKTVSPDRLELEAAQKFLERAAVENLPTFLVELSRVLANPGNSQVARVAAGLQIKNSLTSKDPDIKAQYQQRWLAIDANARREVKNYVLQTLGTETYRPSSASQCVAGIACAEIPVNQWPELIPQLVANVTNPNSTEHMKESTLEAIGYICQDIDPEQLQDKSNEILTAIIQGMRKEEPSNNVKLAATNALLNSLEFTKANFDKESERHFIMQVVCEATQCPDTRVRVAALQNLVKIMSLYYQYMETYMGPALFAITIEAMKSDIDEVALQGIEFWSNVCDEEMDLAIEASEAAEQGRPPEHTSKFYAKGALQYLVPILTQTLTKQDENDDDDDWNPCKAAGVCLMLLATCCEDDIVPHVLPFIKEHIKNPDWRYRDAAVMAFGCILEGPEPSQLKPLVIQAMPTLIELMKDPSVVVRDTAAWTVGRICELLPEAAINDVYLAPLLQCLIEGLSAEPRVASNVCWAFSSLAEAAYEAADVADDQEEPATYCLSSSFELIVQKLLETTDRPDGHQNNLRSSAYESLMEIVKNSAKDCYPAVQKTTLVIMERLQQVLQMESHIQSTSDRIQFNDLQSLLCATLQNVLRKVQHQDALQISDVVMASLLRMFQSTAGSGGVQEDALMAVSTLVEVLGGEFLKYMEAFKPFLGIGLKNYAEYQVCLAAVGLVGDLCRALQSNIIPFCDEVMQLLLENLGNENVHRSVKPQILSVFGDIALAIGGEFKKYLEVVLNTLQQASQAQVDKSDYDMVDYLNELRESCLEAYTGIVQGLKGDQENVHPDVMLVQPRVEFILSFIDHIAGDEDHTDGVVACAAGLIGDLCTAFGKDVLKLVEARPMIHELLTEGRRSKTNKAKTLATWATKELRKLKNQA
#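 FRET biosensor (snurportin 1 IBB flanked by EYFP and cerulean), 50 nM, with compound 5 min, then 0.125 microM importin beta in PBS, 1 mM DTT, 0.02% Tween-20, 0.1% BSA. CFP/YFP ratio read after 45 min at room temperature; pre-read flags interference.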
# A549 tox – A549 cytotoxicity, counter-screen for Nrf2 inhibitors | A549 ARE-Fluc cells, CellTiter-Fluor viability, 18-24 h | Potency, µM (series often up to 46 µM), inactives show at the highest dose activity change, negative = cytotoxicity, most hits filed as inhibitors | 0.16% of 390,000 active; also: % is scaled to controls: 0 for no effect and ±100 for the full control effect
#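 A549 ARE-Fluc cells in 5% FBS OPTI-MEM, 5000 cells/well, rested 2 h then exposed to compounds in concentration-response for 18-24 h at 37 °C. Viability by CellTiter-Fluor fluorescence (Ex 405/Em 525) after 30 min; luciferase luminescence (BugLite, 15 min, RT) read afterwards.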
# Nrf2 inh – blocks Nrf2 signaling; 2.1% of 360,000 active; Potency, µM (titrated, usually from 46 µM), without a hit: top-dose activity change, negative = inhibition, usual class: inhibitors; A549 ARE-Fluc reporter, luciferase luminescence, 18-24 h; also: % is scaled to controls: 0 for no effect and ±100 for the full control effect; nearly all actives have a fitted effect of over 60% in size
#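 A549 ARE_Fluc cells, 5000/well, 5% FBS OPTI-MEM; compounds in dose-response, 18-24 h at 37 °C/5% CO2; CellTiter-Fluor viability read (Ex 405/Em 525), then BugLite luciferase luminescence = Nrf2 activity.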
# Nrf2 activator – activates Nrf2 signaling | AREc32 ARE-luciferase reporter (MCF7-derived line), luminescence, 24 h | Potency, µM (titrated, usually from 46.1 µM), for the others: top-dose activation, actives largely listed as activators | 0.31% of 410,000 active | AID 624171; also: % of control where 0% means no effect; nearly all actives have a fitted effect of over 65% in size
#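 Steps: seed AREc32_Fluc cells (1000/well, 5% FBS OPTI-MEM); incubate overnight at 37 deg C; add 23 nL compound; incubate 24 hr; add Steady-Glo; hold 30 min RT; read luminescence.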
# Rango release inh – prevents RanGTP from dissociating the Rango-importin beta complex. O95149+P62826. Biochemical FRET Rango-importin beta, RanGTP-induced dissociation. Potency, µM (doses to about 46.1 µM), for the others: top-dose activity change, negative = inhibition. 0.071% of 340,000 active. AID 540253; calls by dose curve; also: % of control where 0% means no effect; nearly all actives have a fitted effect of over 45% in size
#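 Rango FRET biosensor (snurportin-1 IBB flanked by N-terminal EYFP and C-terminal CFP10) at 0.1 uM, with 0.25 uM importin beta in PBS, 1mM DTT, 0.02% Tween-20, 0.1% BSA. 0.6 uM Ran, 2mM GTP and 0.2 uM RCC1 were then added for 45 min at room temperature. Inhibition read as loss of FRET rise.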
# * marks the source's active call; other numbers are inactive results; ? = inconclusive; . = not tested or not shown; ! = a repeat was not active; [ ] = dose if it differs, or a comment. An excerpt weighted towards active compounds, which were near 2.3% of everything screened. Unless noted, calls follow the shape of the dose curve; as a rule, active = well fitted curve in the direction sought with a large enough effect; inconclusive = small, poorly fitted or top-dose-only effect, or another doubt; inactive = no such curve, though single readings can be large; an effect the other way counts as inactive or inconclusive. Potency is read from the fitted curve at half-maximal effect.
SMILES,Rango-impB inh,A549 tox,Nrf2 inh,Nrf2 activator,Rango release inh
Cc1ccc(CNC(=O)CCS(=O)(=O)c2cc3c(cc2Cl)NC(=O)CO3)cc1,0%,-7%,26µM*!,0%,12%
O=C(Nc1ccc(N2CCN(C(=O)c3ccc(Cl)cc3)CC2)cc1)c1ccc2c(c1)OCCO2,-1%,-11%,6.5µM*,0%,-1%
CC1CCN(S(=O)(=O)c2cc3c4c(c2)CC(=O)N4CCC3)CC1,.,-2%,.,10%,.
Cc1cc2c(s1)c1cnn(Cc3c(F)cccc3F)c(=O)c1n2C,.,7%,-16%,.,.
FC(F)(F)c1nc(N2CCCC2)ncc1-c1nnnn1-c1ccc(Cl)cc1,-3%,-13%,13µM*,3%,-2%
O=C(N/N=C/C(Cl)=C\c1ccccc1)c1cnccn1,2%,8%,?,16µM*,0%
CCc1ccc2oc(-c3cc(N)ccc3O)nc2c1,6%,0%,?,4.5µM*,0%
CCc1ccc(-n2c(SCc3cccc(F)c3)nc3[nH]ncc3c2=O)cc1,.,1%,.,-2%,.
Cc1ccc(C)c(N2CCN(CCCNC(=O)c3cnn(-c4ccccc4)c3C3CCN(C(=O)OC(C)(C)C)CC3)CC2)c1,.,?,18µM*,-1%,.
COc1cccc2c1Oc1ncccc1N(C(=O)CCC(=O)NCCC(C)C)C2,.,9%,22%,0%,.
O=C(CSC1=NS(=O)(=O)c2cc(F)ccc2N1)NCc1ccccc1Cl,1%,-1%,1%,0%,-4%
COc1cc(CN2CCc3ccccc3C2)ccc1O,2%,-10%,7.3µM*,5%,4%
Cc1nn(Cc2cccc(F)c2)c(C)c1NC(=O)c1c(Cl)cnn1C,-3%,1%,-8%,0%,-9%
O=C(NC1CC(=O)N(c2cccc(F)c2)C1)c1ccc2c(c1)OCO2 (centres undefined),.,-5%,.,1%,.
CN1c2ccsc2/C(=N/Nc2ccc(F)cc2)CS1(=O)=O,-1%,-18%,?,13µM*,7%
CC(O)CNCc1ccccc1C(F)(F)F (centres undefined),3%,3%,-2%,0%,-3%
CC(NC(=O)c1ccc2c(=O)n3c(nc2c1)CCC3)c1ccc(S(N)(=O)=O)cc1 (centres undefined),-3%,5%,12%,0%,28%
CCOC(=O)c1ccc(N2C(=O)c3n[nH]c(-c4cccs4)c3C2c2ccc(C(C)C)cc2)cc1 (centres undefined),.,?,23µM*,-1%,.
CCc1ccc(-c2nnn(CCC#N)n2)cc1,-3%,-11%,?,2%,-12%
COC(=O)c1ccc(OC)c(CSc2nnc(COc3ccc(OC)cc3)o2)c1,2%,.,13µM*,1%,-18%
COc1ccccc1NC(=O)c1ccc(NC(=O)c2ccco2)cc1,0%,4%,?,3%,0%
Cc1ccc(C(=O)Oc2ccc(/C=C3\C(=N)N4N=C(N5CCOCC5)SC4=NC3=O)cc2)cc1,?,5%,7.3µM*,0%,-17%
CC(=O)Nc1ccc(S(=O)(=O)NCCSCc2ccccc2Cl)cc1,0%,-1%,10µM*,0%,-13%
Cc1cccc(N(C(=O)CNC(=O)c2cccs2)C(C(=O)NC2CCCC2)c2ccncc2)c1 (centres undefined),-1%,0%,3%,0%,1%
O=C(c1ccc(=O)[nH]n1)N1CCN(S(=O)(=O)c2ccc(C(F)(F)F)cc2)CC1,7%,1%,7%,-1%,14%
SMILES,Rango-impB inh,A549 tox,Nrf2 inh,Nrf2 activator,Rango release inh
O=C(Cc1cc2ccccc2o1)NCc1ccc(F)cc1,0%,-11%,15%,0%,-2%
COC(=O)[C@@]12OC[C@]34[C@H]([C@@H](O)[C@@H]1O)[C@@]1(C)C(=O)C(O[C@@H]5OC(CO)[C@@H](O)[C@@H](O)[C@@H]5O)=C[C@@H](C)[C@@H]1C[C@H]3OC(=O)[C@H](OC(=O)/C=C(\C)C(C)(C)OC(C)=O)[C@@H]24 (some centres undefined),-2%,?,2.9µM*,-4%,-8%
O=C1C(Cl)=C(NCCc2ccccc2)C(=O)c2ccccc21,-3%,-5%,2%,?,7%
Cc1ccc(N2C(=N)/C(=C3/Nc4ccccc4S3)C(c3ccccc3)C2=O)cc1 (centres undefined),4%,0%,-5%,-1%,6%
O=C(CCc1ccccc1)NNC(=S)NC(=O)c1ccc(Cl)cc1,-2%,-24%,21µM*,2%,0%
O=C(CSc1nc(=O)n(Cc2ccccn2)c2c1CCC2)Nc1ccccc1,.,1%,26µM*,3%,.
CCc1ccc(C(=O)C(C)OC(=O)c2nc3nc(C)cc(C)n3n2)cc1 (centres undefined),1%,-1%,0%,0%,-1%
Cc1cccc(N2CCN(C(=O)C3CCN(c4ncnc5c4nc4n5CCCCC4)CC3)CC2C)c1 (centres undefined),-4%,?,18µM*,-3%,-19%
COc1ccc(CCC(=O)Nc2cccc(S(=O)(=O)N3CCCCCC3)c2)cc1OC,?,?,?,1%,-14%
COc1cccc(N2CCN(c3ncnc4c3nc3n4CCCCC3)CC2)c1,.,-28%,?,-2%,.
Cc1ccc(CCNC(=O)c2ccc3c(=O)n(-c4ccccc4)c(=O)[nH]c3c2)cc1,.,-23%,-1%[9.27 µM],1%,.
CCn1c(C(=O)Nc2ccc(C)cc2C)cc2sc(Cl)cc21,.,-1%,-3%,0%,.
Cc1nn(C)c(C)c1CNC(=O)c1cc2n(n1)C(C(F)(F)F)CC(c1cccs1)N2 (centres undefined),4%,-7%,18µM*,0%,0%
O=S(=O)(Nc1cccc2ncccc12)c1cccs1,0%,?,21µM*,?,1%
COC(=O)CSc1nnc(COc2cccc3ccccc23)o1,-1%,1%,5%,0%[9.22 µM],3%
COc1ccc(C(=O)NCC(c2ccc(N(C)C)cc2)N2CCc3ccccc32)cc1OC (centres undefined),.,-11%,.,20%,.
CN(C)S(=O)(=O)c1ccc2nc(NC(=O)c3cccnc3)sc2c1,1%,2%,?,0%,-21%
CCN(CC)c1ccc(N=Nc2nn(C)c(C)c2[N+](=O)[O-])cc1,4%,21µM*,?,3%,-10%
COc1ccc(-c2nc(NC(=O)Cn3ccc(C(F)(F)F)n3)sc2C)cc1,-2%,?,21µM*,2%,-3%
Cc1sc2c(c1C)c(=O)n(CCc1ccccc1)c(=O)n2Cc1cccc(F)c1,.,8%,?,-1%,.
O=[N+]([O-])c1cc(-c2ccccc2)cc([N+](=O)[O-])c1O,3%,?,16µM*,4%,17%
Cc1cc(=O)oc2cc(OC(C)C(=O)NC3(C#N)CCCCC3)ccc12 (centres undefined),5%,-1%,-4%,0%,-6%

# Screening results as filed in PubChem.
